High-throughput results as filed in PubChem BioAssay.
An excerpt weighted towards active compounds, which were near 3% of everything screened.
PAFAH2 FP inh = PAFAH2 (human) inhibition. Q99487. recombinant PAFAH2, FP-rhodamine activity probe, fluorescence polarization. inhibition, % at 3.39 µM. 340,000 tested, 0.99% active;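 active = inhibition above the mean over all tested compounds plus 3 SD, cut at about 30% in these data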;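 note: inhibitors block probe labeling of enzyme so polarization drops; 0% = enzyme with DMSO and 100% = wells lacking PAFAH2 protein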
PAFAH1B3 inh = blocks human PAF acetylhydrolase 1B catalytic subunit 3; Q15102; inhibition, % at 3.39 µM; AID 492972; recombinant PAFAH1B3, FP-rhodamine probe, fluorescence polarization; 340,000 tested, 0.28% active;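 active = inhibition above the screen-wide average of all tested compounds plus 3 SD, cut at about 25% in these data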;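 note: 0% = enzyme with DMSO only and 100% = wells lacking PAFAH1B3 protein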
pPAFAH inh = inhibitors of human plasma PAF acetylhydrolase (pPAFAH) | Q13093 | recombinant pPAFAH, FP-rhodamine probe fluorescence polarization | inhibition, % at 3.39 µM | 330,000 tested, 1.5% active;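 active = inhibition above the mean inhibition across the screen plus 3 SD, cut at about 25% in these data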;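 note: inhibitors block binding of the rhodamine activity-based probe so polarization drops; 0% = enzyme with DMSO and 100% = wells lacking pPAFAH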
Target sequence (Q13093 whole entry, looked up): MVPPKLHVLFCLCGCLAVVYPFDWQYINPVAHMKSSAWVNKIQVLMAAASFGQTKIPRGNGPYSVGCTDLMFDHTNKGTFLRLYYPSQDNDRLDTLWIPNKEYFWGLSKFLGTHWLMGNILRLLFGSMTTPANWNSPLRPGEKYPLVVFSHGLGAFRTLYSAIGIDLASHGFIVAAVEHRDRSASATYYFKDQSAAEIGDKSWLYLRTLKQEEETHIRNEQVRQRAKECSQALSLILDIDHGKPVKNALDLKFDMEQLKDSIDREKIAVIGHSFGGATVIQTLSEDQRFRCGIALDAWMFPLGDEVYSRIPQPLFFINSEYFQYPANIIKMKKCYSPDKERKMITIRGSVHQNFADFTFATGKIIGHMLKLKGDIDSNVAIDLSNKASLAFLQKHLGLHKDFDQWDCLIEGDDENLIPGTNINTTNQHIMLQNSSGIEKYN
CTSL1 counter = blocks F. hepatica cathepsin L1 in PFM18AAP counter-screen. AID 1906. 300,000 tested, 0.49% active. inhibition, % at 5.96 µM. recombinant F. hepatica cathepsin L1, Z-Leu-Arg-MCA fluorescence;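 active = inhibition above the mean of all tested compounds plus 3 SD, set per screening campaign, cut at about 17% in these data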;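 note: 0% = plate median of test compound wells and 100% = 1 µM Z-Phe-Ala-diazomethylketone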
PP5 primary = blocks human protein phosphatase 5 activity; P53041; purified PP5c, OMFP substrate fluorescence; inhibition, % at 6.7 µM; 320,000 tested, 0.18% active;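 active = inhibition above the campaign's mean inhibition across all tested compounds plus 3 SD, cut at about 9.5% in these data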;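 note: 0% = DMSO only and 100% = 100 µM cantharidin control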
PAFAH1B2 inh = blocks human PAF acetylhydrolase 1b catalytic subunit 2; 340,000 tested, 1.2% active; AID 492953; P68402; inhibition, % at 3.39 µM; recombinant PAFAH1B2, FP-rhodamine activity probe, fluorescence polarization;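 active = inhibition above the mean of all tested compounds plus 3 SD, cut at about 24% in these data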;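 note: 0% = enzyme with DMSO and 100% = wells lacking PAFAH1B2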
PAFAH2 FP conf = PAFAH2 (human) inhibition, confirmed; shares compounds with PAFAH2 FP inh; recombinant PAFAH2, FP-rhodamine activity probe, fluorescence polarization; inhibition, % at 3.39 µM; 2,300 tested, 65% active; AID 493030;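 active = mean inhibition over three repeats above a set limit taken from the earlier primary screen, cut at about 30% in these data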;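 note: inhibitor blocks binding of rhodamine activity probe so polarization falls; 0% = enzyme with DMSO and 100% = wells lacking PAFAH2 protein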
PAFAH1B3 conf FP = confirmation of human PAFAH1B3 inhibitors. shares compounds with PAFAH1B3 inh. recombinant PAFAH1B3, FP-Rh activity-based probe, fluorescence polarization. inhibition, % at 3.39 µM. 390 tested, 30% active;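 active = average inhibition over triplicate runs above the hit cutoff set in the earlier primary screen, cut at about 25% in these data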;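 note: 0% = enzyme with DMSO and 100% = wells lacking PAFAH1B3 protein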
Starred values were filed as active, the others as inactive; · = no result given.

SMILES	PAFAH2 FP inh	PAFAH1B3 inh	pPAFAH inh	CTSL1 counter	PP5 primary	PAFAH1B2 inh	PAFAH2 FP conf	others
Cc1ccc(C(=O)OCC(=O)c2ccc(Br)cc2)cc1S(=O)(=O)N1CCOCC1	34.2*	7.2	·	·	·	16.9	19.1
NC(=O)CSc1oc(-c2ccco2)nc1S(=O)(=O)c1ccc(F)cc1	-3.4	-5.8	5.2	6.7	0.1	-1.2	·
CCCCN(C(=O)CSc1n[nH]c(-c2ccc(C)cc2)n1)c1c(N)n(CCCC)c(=O)[nH]c1=O	1.3	3.0	3.5	-3.5	-1.1	18.0	·
O=C(Cn1nc2ccccc2n1)N/N=C/c1cc(Cl)cc([N+](=O)[O-])c1O	30.1*	3.5	·	·	·	8.6	15.0
CCC(C)NC(=O)Cc1c(C)c2cc3c(cc2oc1=O)OC(C)(C)CC3 (configuration not stated)	-8.7	7.7	-3.4	1.0	-1.6	11.8	·
CCc1ccc(CNC(=O)c2ccc(OC3CCN(C(C)=O)CC3)c(OC)c2)nc1	4.7	-0.8	-5.5	-1.6	1.3	0.3	·
COc1ccc(C(=O)OCC(=O)NC2CC2)cc1S(=O)(=O)N(C)Cc1ccccc1	53.8*	3.6	20.9	-7.1	-0.5	3.7	49.5*
COc1ccc(NC(=O)COC(=O)c2ccc(-n3cnnn3)cc2)cc1Cl	35.3*	0.9	-0.6	-3.9	-1.9	-3.7	27.3
CCN(CC)S(=O)(=O)c1cc(C(=O)OCC(=O)NC(=O)c2cccn2C)ccc1C	61.8*	-4.1	17.6	-6.2	-0.5	5.7	49.9*
COc1ccc(C/C(N)=N/OC(=O)c2ccc(Cl)cc2)cc1	50.8*	4.9	5.2	-2.1	4.2	4.6	39.0*
COc1cc(C(=O)OCC(=O)NCC2CCCCC2)ccc1OCC(C)C	67.5*	-2.2	15.1	5.2	0.5	2.1	60.6*
O=C(Nc1ccc([N+](=O)[O-])cc1)N1CCN(C(=O)C2CCCO2)CC1 (configuration not stated)	6.0	-8.3	-0.6	2.4	0.6	-3.8	·
Cc1ccc(NS(=O)(=O)c2c(C)[nH]c(C)c2C(=O)N2CCCCC2)cc1F	-0.2	5.0	2.8	-1.9	3.1	-0.2	·
CCOc1ccc(C(=O)OCC(=O)NCc2ccccc2)cc1OCC	72.4*	9.4	0.9	·	0.5	2.1	65.7*
COc1cc(N)c(Cl)cc1C(=O)OCC(=O)NCC1CCCCC1	60.0*	6.0	3.2	·	·	-0.5	52.0*
Nc1ccc(C(=O)OCc2nc3ccccc3s2)cc1	60.4*	5.9	0.5	-3.0	0.0	-0.6	48.1*
N/C(Cc1ccc([N+](=O)[O-])cc1)=N\OC(=O)c1ccccc1F	38.0*	14.8	2.3	-1.7	-0.5	-2.0	23.0
Cc1ccc2occ(/C=N/NC(=O)c3ccccc3O)c(=O)c2c1	7.3	14.9	13.7	-0.6	-2.1	2.8	·
N/C(=N\OC(=O)c1ccc(F)cc1)c1ccccc1	4.9	5.8	2.0	1.7	0.9	3.5	·
Cc1cccc(C)c1-c1ccc(CN2C(CC(C)C)C(=O)N(Cc3cn(CCO)nn3)CCS2(=O)=O)cc1 (configuration not stated)	8.2	1.7	·	·	·	3.3	·
CCOc1ccc(C(=O)OCC(=O)Nc2cccnc2Cl)cc1OCC	74.0*	2.3	7.7	·	·	1.6	57.8*
COc1ccc(C(=O)OCC(=O)NC2CC2)cc1F	49.4*	8.9	0.3	·	·	0.9	30.5*
O=C1NN(c2cccc(Br)c2)C(=O)/C1=C\c1ccc(O)cc1	15.1	2.4	16.9	-4.4	-1.9	21.2	·
O=C(COc1ccc(Br)cc1)Nc1nnc(C2CC2)s1	6.6	-8.2	4.9	·	0.7	-10.2	·
CCN(CC(=O)NCc1cccs1)C(=O)c1ccc(S(=O)(=O)Nc2ccccc2Cl)cc1	-0.9	3.2	11.4	·	-0.5	0.5	·
CC1CC1C(=O)OCC(=O)Nc1ncc(Cl)cc1Cl (configuration not stated)	31.2*	8.4	17.4	-13.0	-0.3	2.9	17.3
